Experimental data reported in the supplement of paper PMC6124720.
Unmarked numbers belong to inactive results.

Tested on: Pseudogymnoascus destructans 20631-21
Experiment: growth activity index (DuctApe, 0 = no growth, 9 = maximal growth) (index 0-9); higher = more fungal growth (less inhibition), active = 0 or less; extreme values may be limits of the assay
Conditions: concentration level (1-4, increasing; Biolog proprietary): 4; temperature: 13 °C; YPD
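Also: biolog Phenotype Microarray plates PM21–25, OD595 followed daily over 11 days, growth curves converted to index, mean of two independent experiments.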

SMILES	growth activity index
CCCCCCCCCCCCCCCCOP(=O)([O-])OCC[N+](C)(C)C [Miltefosine] (Biolog plate: PM22)	0 (active)
CN(C)C(=O)/N=N/C(=O)N(C)C [Diamide] (Biolog plate: PM21)	0 (active)
NC[C@@H]1O[C@H](O[C@H]2[C@@H](O)[C@H](O[C@@H]3[C@@H](O)[C@H](N)C[C@H](N)[C@H]3O[C@H]3O[C@H](CN)[C@@H](O)[C@H](O)[C@H]3N)O[C@@H]2CO)[C@H](N)[C@@H](O)[C@@H]1O [Neomycin] (Biolog plate: PM21)	1.25
O=S(=O)([O-])[O-].[Cu+2] [Copper (II) sulfate] (Biolog plate: PM21)	6
N.N.O=S(=O)(O)O [Ammonium Sulfate] (Biolog plate: PM23)	2.67
N[C@H](CO)C(=O)O [D-Serine] (Biolog plate: PM22)	4
CC(C)Cc1ccc(C(C)C(=O)O)cc1 (stereo not drawn) [Ibuprofen] (Biolog plate: PM25)	5
O=NO [Sodium Nitrite] (Biolog plate: PM23)	1.33
O=C(O)CN(CCN(CC(=O)O)CC(=O)O)CC(=O)O (Biolog plate: PM21)	5
O=c1[nH]c(=O)n([C@H]2C[C@H](O)[C@@H](CO)O2)cc1F [Fluorodeoxyuridine] (Biolog plate: PM25)	3
[Cl-].[Li+] [Lithium chloride] (Biolog plate: PM22)	0 (active)
[Na+].[O]=[V](=[O])[O-] [Sodium metavanadate] (Biolog plate: PM22)	3.67
O=C(O)CC(O)C(=O)O (stereo not drawn) [Malic acid] (Biolog plate: PM25)	1.33
c1ccc(-c2ccccn2)nc1 [2,2`-Dipyridyl] (Biolog plate: PM21)	5.25
O=C(O)C(O)C(O)C(=O)O (stereo not drawn) [Tartaric acid] (Biolog plate: PM25)	1.33
COc1cc(/C=C/C(=O)O)ccc1O [Ferulic acid] (Biolog plate: PM25)	1
CCCCCCCCCCCC[N+](C)(C)C [Dodecyltrimethyl ammonium bromide] (Biolog plate: PM21)	1
NNC(=O)c1ccncc1 [Isoniazid] (Biolog plate: PM24)	0.333
